In PubChem BioAssay (NCATS):
Inconclusive results are not listed. Calls of active or inactive are those of the source. Calls come from the whole dose curve; as a rule, active = well fitted curve in the direction sought with a large enough effect; inconclusive = small, poorly fitted or top-dose-only effect, or another doubt; inactive = no such curve, though single readings can be large; an effect the other way counts as inactive or inconclusive.

How the values were obtained:
Hek293T = assay: Primary qHTS to identify gynecologic anti-cancer compounds using libraries of approved drugs and bioactive compounds (AID 1345084); conditions: Gynecologic cancer cell panel viability, ATPlite luminescence, 48 h, control line for the selectivity index; series mostly up to 57.5 µM; note: nearly all actives have a fitted effect of over 55% in size
Outline: (§1)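 Five-point cytotoxicity, 48 h drug exposure at 37 C, 5% CO2, on cells seeded 16 h beforehand. ATP content read by ATPlite luminescence.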

JEG-3 = assay: as above; conditions: Gynecologic cancer cell panel viability, ATPlite luminescence, 48 h; series mostly up to 57.5 µM
Outline: as §1

OV90 = assay: as above; conditions: Gynecologic cancer cell panel viability, ATPlite luminescence, 48 h; series mostly up to 57.5 µM
Outline: as §1

PA-1 = assay: as above; conditions: Gynecologic cancer cell panel viability, ATPlite luminescence, 48 h; series mostly up to 57.5 µM
Outline: as §1

SKOV3 = assay: as above; conditions: Gynecologic cancer cell panel viability, ATPlite luminescence, 48 h; series mostly up to 57.5 µM
Outline: as §1

Tov-21-G = assay: as above; conditions: Gynecologic cancer cell panel viability, ATPlite luminescence, 48 h; series mostly up to 57.5 µM
Outline: as §1

Tov112D = assay: as above; conditions: Gynecologic cancer cell panel viability, ATPlite luminescence, 48 h; series mostly up to 57.5 µM
Outline: as §1

[1] = Drug repurposing screens with cells derived from glioblastoma tumor samples (AID 1345199); conditions: GBM patient neurospheres viability, ATP luminescence, 48 h; note: nearly all actives have a fitted effect of over 40% in size; note: potency is the fitted concentration of half-maximal effect
Outline: (§2)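 Primary testing used CD133+ neurospheres from four GBM patients, seven concentrations, 48 h exposure and ATP-based viability; confirmation added three slower-growing patient lines.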

astro = assay: as above; conditions: viability, ATP luminescence, 48 h; series mostly up to 45.9 µM
Outline: as §2

[2] = at 45.9 µM (top of the series), tumour line B
[3] = at 45.9 µM (top of the series), tumour line D
[4] = at 46.1 µM (top of the series), tumour line C
[5] = at 46 µM (top of the series), tumour line A
[6] = at 21.2 µM (top of the series), tumour line B
[7] = at 21.2 µM (top of the series), tumour line D
[8] = at 21.3 µM (top of the series), tumour line A
% is set by controls: 0 for no effect and ±100 for the full control effect.

CN(C)CCOC(=O)C(c1ccccc1)C1(O)CCCC1 (stereo not drawn)
inactive: Potency (Hek293T) | Potency (JEG-3) | Potency (OV90) | Potency (PA-1) | Potency (SKOV3) | Potency (Tov-21-G) | Potency (Tov112D) | activity, negative = cell killing [1, 2] -2.94% | activity, negative = cell killing [1, 3] -18.8% | activity, negative = cell killing [1, 4] -22.9% | Potency (astro)

NC(=S)N/N=C/c1cccnc1
inactive: Potency (Hek293T) | Potency (JEG-3) | Potency (OV90) | Potency (PA-1) | Potency (SKOV3) | Potency (Tov-21-G) | Potency (Tov112D) | activity, negative = cell killing [1, 2] -6.47% | activity, negative = cell killing [1, 3] 0.861% | activity, negative = cell killing [1, 4] -3.6% | Potency (astro)

O=C1OC2(c3ccccc31)c1cc(Br)c(O)c(Br)c1Oc1c2cc(Br)c(O)c1Br
inactive: Potency (Hek293T) | Potency (JEG-3) | Potency (OV90) | Potency (PA-1) | Potency (SKOV3) | Potency (Tov-21-G) | Potency (Tov112D) | activity, negative = cell killing [1, 2] -12.6% | activity, negative = cell killing [1, 3] -6.67% | activity, negative = cell killing [1, 4] -34.7% | Potency (astro)

C#C[C@]1(OC(C)=O)CC[C@H]2[C@@H]3CCC4=C/C(=N/O)CC[C@@H]4[C@H]3CC[C@@]21CC
inactive: Potency (Hek293T) | Potency (JEG-3) | Potency (OV90) | Potency (PA-1) | Potency (SKOV3) | activity, negative = cell killing [1, 4] -21.9%
active: Potency ([1]; tumour line A) 8.91 µM

CN(C)C(=O)Nc1ccc(Cl)c(Cl)c1
inactive: Potency (Hek293T) | Potency (JEG-3) | Potency (OV90) | Potency (PA-1) | Potency (SKOV3) | Potency (Tov-21-G) | Potency (Tov112D) | activity, negative = cell killing [1, 2] -10.4% | activity, negative = cell killing [1, 3] -7.69% | activity, negative = cell killing [1, 4] -10.1% | Potency (astro)

COc1ccc(S(=O)(=O)N2c3ccc(Cl)cc3[C@@](O)(c3ccccc3Cl)[C@H]2C(=O)N2CCC[C@@H]2C(N)=O)cc1OC
inactive: Potency (Hek293T) | Potency (JEG-3) | Potency (OV90) | Potency (PA-1) | Potency (SKOV3) | Potency (Tov-21-G) | Potency (Tov112D) | activity, negative = cell killing [1, 2] -16.9% | activity, negative = cell killing [1, 3] -6.65% | activity, negative = cell killing [1, 4] -27% | Potency (astro)

CCNC(=O)/C=C/c1cccc(Br)c1
inactive: Potency (Hek293T) | Potency (JEG-3) | Potency (OV90) | Potency (PA-1) | Potency (SKOV3) | Potency (Tov-21-G) | activity, negative = cell killing [1, 2] -10.7% | activity, negative = cell killing [1, 3] -16% | activity, negative = cell killing [1, 4] -17.6% | Potency (astro)

O=C(CN1CCN(Cc2ccc3c(c2)OCO3)CC1)N1c2ccccc2Sc2ccccc21
inactive: Potency (Hek293T) | Potency (JEG-3) | Potency (OV90) | Potency (PA-1) | Potency (Tov-21-G) | Potency (Tov112D)

CCCCNC(=O)NS(=O)(=O)c1ccc(N)cc1
inactive: Potency (Hek293T) | Potency (JEG-3) | Potency (OV90) | Potency (PA-1) | Potency (Tov-21-G) | Potency (Tov112D) | activity, negative = cell killing [1, 2] -8.59% | activity, negative = cell killing [1, 3] 11% | activity, negative = cell killing [1, 5] -6.54% | activity, negative = cell killing [1, 4] -25.7% | Potency (astro)

Nc1ccc(C(=O)NCC(=O)O)cc1
inactive: Potency (Hek293T) | Potency (JEG-3) | Potency (OV90) | Potency (PA-1) | Potency (Tov-21-G) | Potency (Tov112D) | activity, negative = cell killing [1, 6] -7.61% | activity, negative = cell killing [1, 7] -13.9% | activity, negative = cell killing [1, 8] -13.3% | Potency (astro)

CC(=O)NC(=O)c1ccccc1O
inactive: Potency (Hek293T) | Potency (JEG-3) | Potency (OV90) | Potency (PA-1) | Potency (Tov-21-G) | Potency (Tov112D) | activity, negative = cell killing [1, 2] -6.43% | activity, negative = cell killing [1, 3] -8.37% | activity, negative = cell killing [1, 5] -24.9% | activity, negative = cell killing [1, 4] -17.7% | Potency (astro)

COc1ccc(C(Cl)=C(c2ccc(OC)cc2)c2ccc(OC)cc2)cc1
active: Potency ([1]; tumour line A) 11.2 µM
inactive: Potency (Hek293T) | Potency (JEG-3) | Potency (OV90) | Potency (PA-1) | Potency (Tov-21-G) | Potency (Tov112D) | activity, negative = cell killing [1, 2] -6.95% | activity, negative = cell killing [1, 4] 2.89% | Potency (astro)

CC(C)(C)NC[C@H](O)COc1cccc2c1CCCC2=O
inactive: Potency (Hek293T) | Potency (JEG-3) | Potency (OV90) | Potency (PA-1) | Potency (Tov-21-G) | Potency (Tov112D) | activity, negative = cell killing ([1]; at 20 µM (top of the series), tumour line C) 5.11% | activity, negative = cell killing [1, 6] -13.9% | activity, negative = cell killing [1, 7] -6.37% | activity, negative = cell killing [1, 8] -24.3% | Potency (astro)

O=[N+]([O-])c1cccc(S(=O)(=O)NCCNS(=O)(=O)c2cccc([N+](=O)[O-])c2)c1
inactive: Potency (Hek293T) | Potency (JEG-3) | Potency (OV90) | Potency (PA-1) | Potency (Tov-21-G) | Potency (Tov112D) | activity, negative = cell killing [1, 2] -14.3% | activity, negative = cell killing [1, 3] -9.35% | activity, negative = cell killing [1, 4] -36.6% | Potency (astro)

N#C/C(=C1\SCC(c2ccccc2Cl)S1)n1ccnc1 (stereo not drawn)
inactive: Potency (Hek293T) | Potency (JEG-3) | Potency (OV90) | Potency (PA-1) | Potency (Tov-21-G) | Potency (Tov112D) | activity, negative = cell killing [1, 2] -11.6% | activity, negative = cell killing [1, 3] -27.3% | activity, negative = cell killing [1, 4] 0.133% | Potency (astro)
active: Potency ([1]; tumour line A) 10 µM

Cc1cc(C)cc(OCC2CNC(=O)O2)c1 (stereo not drawn)
inactive: Potency (Hek293T) | Potency (JEG-3) | Potency (OV90) | Potency (PA-1) | Potency (Tov-21-G) | Potency (Tov112D) | activity, negative = cell killing [1, 2] 0.397% | activity, negative = cell killing [1, 3] -17.2% | activity, negative = cell killing [1, 5] -25.9% | activity, negative = cell killing [1, 4] 3.04% | Potency (astro)

COc1ccccc1N1CCN(CCCCNC(=O)c2ccc(-c3ccc(C(C)=O)cc3)cc2)CC1
inactive: Potency (Hek293T) | Potency (JEG-3) | Potency (OV90) | Potency (PA-1) | Potency (Tov-21-G) | Potency (Tov112D)

O=C(c1ccc(F)cc1)C1CCN(CCn2c(=S)[nH]c3ccccc3c2=O)CC1
active: Potency ([1]; tumour line A) 12.6 µM | Potency ([1]; tumour line C) 20.6 µM
inactive: Potency (Hek293T) | Potency (JEG-3) | Potency (OV90) | Potency (SKOV3) | Potency (Tov-21-G) | Potency (Tov112D) | activity, negative = cell killing [1, 2] -29.1%

CC(C)NCC(O)c1ccc2ccccc2c1 (stereo not drawn)
inactive: Potency (Hek293T) | Potency (JEG-3) | Potency (OV90) | Potency (PA-1) | Potency (Tov-21-G) | Potency (Tov112D) | activity, negative = cell killing [1, 2] -12.4% | activity, negative = cell killing [1, 3] -5.15% | activity, negative = cell killing [1, 4] -5.59% | Potency (astro)
